The text below walks through data of PubChem BioAssay AID2551 (National Center for Advancing Translational Sciences (NCATS), 2010).

About 17,000 (5.5%) of roughly 310,000 compounds were called active. Another 11% or so got no clear call; they are omitted. Many of the other results were omitted from the sample, so actives are more common in it than they were. A number with no mark means an inactive call. Calls follow the shape of the dose curve; as a rule, active = well fitted inhibition curve with a large enough effect; inconclusive = small, poorly fitted or top-dose-only effect, or effect the other way; inactive = no such curve, though single readings can be large or run the other way.
% is scaled to controls: 0 for no effect and ±100 for the full control effect; potency is read from the fitted curve at half-maximal effect.

The target in the assay is Nuclear receptor ROR-gamma (Mus musculus) (UniProt P51450). Nature of the assay: qHTS for inhibitors of ROR gamma transcriptional activity. Also: nearly all actives have a fitted effect of over 60% in size. The conditions noted are these: Drosophila S2 Gal4-RORgamma UAS-luciferase reporter, 20 h; series mostly up to 53.6 µM; activity change, negative = inhibition: at the top concentration. Summed up: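 A Gal4/UAS one-hybrid system in insect cells: metallothionein-promoter Gal4–ROR gamma fusion plus Photinus luciferase reporter. Copper sulfate 700 uM final, 20 hr ambient incubation, luminescent detection after 10 min with reagent.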
Sequence of Nuclear receptor ROR-gamma (Mus musculus) (P51450 whole entry, looked up, the tested form may be a part): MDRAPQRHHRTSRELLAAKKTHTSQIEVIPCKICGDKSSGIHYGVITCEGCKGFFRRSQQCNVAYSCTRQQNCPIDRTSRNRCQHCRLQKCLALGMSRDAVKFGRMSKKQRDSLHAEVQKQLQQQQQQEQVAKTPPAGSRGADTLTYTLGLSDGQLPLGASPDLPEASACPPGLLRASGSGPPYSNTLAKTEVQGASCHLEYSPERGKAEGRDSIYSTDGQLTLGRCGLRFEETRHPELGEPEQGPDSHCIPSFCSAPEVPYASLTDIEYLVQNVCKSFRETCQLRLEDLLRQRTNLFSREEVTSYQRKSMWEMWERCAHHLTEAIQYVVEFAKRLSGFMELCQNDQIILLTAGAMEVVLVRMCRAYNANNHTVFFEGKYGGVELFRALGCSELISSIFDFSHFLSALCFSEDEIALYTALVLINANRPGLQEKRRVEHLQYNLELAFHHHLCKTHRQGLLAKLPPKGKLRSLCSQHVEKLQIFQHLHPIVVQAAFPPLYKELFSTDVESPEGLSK
(Quantitative high-throughput screening tests each substance at several concentrations.)
For `Cc1cc(=O)oc2c3c(cc(OCC(=O)NCc4ccccn4)c12)OC(C)(C)CC3`, the “activity change, negative = inhibition” value was 5.08%. Same read-out and setting: the result for `CC(C)[C@@H]1COC(c2cccc(C3=N[C@H](C(C)C)CO3)c2)=N1` reads -41.6%; that for `COCC1CCN(C(=O)CCc2nnc(C3(c4ccc(Cl)cc4)CCC3)o2)C1` (centres undefined), 12.5%; that for `COCCN(CC(=O)Nc1ccccc1C)S(=O)(=O)c1ccc(S(=O)(=O)N2CCCC2)cc1`, -8.45%. The same measure, in the same setting: the result for `N#Cc1cc([N+](=O)[O-])ccc1Oc1cccc(/C=N/NC(=O)c2ccc(Cl)cc2)c1` reads 3.47%; that for `Cc1c(C=O)c2ccccc2n1CCOc1ccccc1`, 77.1%.

As to `COc1cccc(CNS(=O)(=O)c2ccc3c(c2)N(C(C)=O)CCS3)c1`, the “activity change, negative = inhibition” value was 29.6%.

Turning to `CCCCc1ccc(NC(=S)NCCCN2CCOCC2)cc1`, the Potency was 10 µM (active). In the case of `Cc1cccc(C(=O)OCC(=O)NCC(C)C)c1O`, the “activity change, negative = inhibition” value is 39%. `O=C(c1cn(-c2ccccc2)nc1-c1cc2ccccc2oc1=O)N1CCOCC1`: the “activity change, negative = inhibition” value is -6.26%. On the same count and under the same terms, the result for `O=C(N/N=C\C1CC=CCC1)c1ccc(Br)o1` (centres undefined) reads -8.11%.

On to `CC1CCN(C(=S)c2ccc(-c3ccc(Cl)cc3Cl)o2)CC1`, for which the Potency was 15.8 µM (active). For `O=C(CSc1nc(C2CC2)nc2ccccc12)Nc1cccc(O)c1`, the “activity change, negative = inhibition” value was 15.2%. As to `O=C(N/N=C/c1ccccc1O)C1CCCC1`, the Potency is 0.158 µM (active).

With `Cc1ccc(S(=O)(=O)N2CCC(C)CC2)cc1C(=O)NCc1ccccn1`, the “activity change, negative = inhibition” value was 20.4%. For the compound `Cc1ccc(C(=O)N/C(=C\c2ccc(F)cc2)C(=O)NCCN2CCOCC2)cc1`, the “activity change, negative = inhibition” value was -1.59%. Still for that read-out and setting: the result for `CCC1(C)Cc2c(sc3nc(SC)[nH]c(=O)c23)CO1` (centres undefined) reads 21.3%. As to `C[C@H](NC(=O)[C@@H]1Cc2ccccc2CN1C(=O)OC(C)(C)C)C(=O)NC1CCCC1`, the “activity change, negative = inhibition” value is 4.46%. For `CN(Cc1ccccc1)C(=O)CSc1nc2ccccc2[nH]1`, the “activity change, negative = inhibition” value is -0.354%. Same read-out and setting: the result for `Cc1ccc(-n2ncc3c2CC(C)(C)CC3NC(=O)CCc2cnn(C)c2)cc1` (centres undefined) reads -2.94%; that for `Cc1ccc(C(=O)NCCNC(=O)c2cnccn2)cc1`, -10.2%. As for `CC(C)[C@H](NC(=O)OCc1ccccc1)C(=O)OCc1ccccc1`, the “activity change, negative = inhibition” value is -28.3%. Same read-out and setting: the result for `c1ccc(-c2cc(-c3ccccc3)[nH]n2)cc1` reads 14.3%; that for `CSc1ncc(C(=O)Nc2ccc(C)cc2C)c(C)n1`, 11.4%. Regarding `CCCN(CC1COc2ccccc2O1)C(=S)Nc1ccc(C)cc1` (centres undefined), the Potency is 15.8 µM (active). Turning to `O=C(O)c1cc(S(=O)(=O)N(Cc2ccccc2)c2cccc(C(F)(F)F)c2)ccc1Cl`, the “activity change, negative = inhibition” value was 10.3%. On the same count and under the same terms, the result for `COc1ccc(S(=O)(=O)NCCCCOc2ccc(Cl)cc2)cc1` reads 21.1%; that for `CC1(C)CC(=O)C=C(Nc2ccccc2)C1`, 14.2%; that for `O=C(N/N=C/c1ccco1)c1ccc(NC(=O)C2CC2)cc1`, 15%.

In the case of `O=C(NNC(=S)NCCCN1CCOCC1)c1ccncc1`, the “activity change, negative = inhibition” value was 0.729%.

In the case of `O=C(NCCCN1CCOCC1)c1cc(-c2cccc(O)c2)on1`, the “activity change, negative = inhibition” value is -16.9%. On the same count and under the same terms, the result for `CSc1ccc(CCNC(=O)CS(=O)(=O)Cc2nc(-c3ccccc3F)oc2C)cc1` reads -13.9%; that for `COc1cc(/C=N/Nc2nc3ccccc3s2)ccc1O`, -23%. On the same count and under the same terms, the result for `O=C(Cc1ccccc1)N1CCN(S(=O)(=O)c2ccc([N+](=O)[O-])cc2)CC1` reads 29.6%; that for `O=C(Cc1ccc2c(c1)CCCC2)Nc1ccccc1Cl`, 8.31%. Same read-out and setting: the result for `Cc1c(NC(=O)/C=C/C(=O)O)cccc1[N+](=O)[O-]` reads -4.11%; that for `C=CCn1c(SCC(=O)CC(=O)OCC)nc2cc(C(=O)N3CCC(C(N)=O)CC3)ccc2c1=O`, 15%. As for `CC(C)(C)C1CCC(=NNC(=O)c2ccc(Br)o2)CC1` (centres undefined), the “activity change, negative = inhibition” value was -20.7%. For `CCCCC(O)(CCCC)C(=O)NN(C(=O)CCl)c1ccccc1`, the Potency was 12.6 µM (active). `O=C1CSC(=S)N1c1ccc(O)cc1`: the Potency was 12.6 µM (active).

As to `COc1ccccc1C(=O)N(C1=NC(C)CS1)c1ccc(Cl)cc1` (centres undefined), the “activity change, negative = inhibition” value was 16.1%. For the compound `Cc1c(C)c(C)c(S(=O)(=O)N2CCC3(CC2)OCCO3)c(C)c1C`, the “activity change, negative = inhibition” value is -34.3%. For the compound `CCNC(=O)CC1C(=O)N(c2ccc(OC)cc2)C(=O)N1CCOC` (centres undefined), the “activity change, negative = inhibition” value was -1.87%. As to `Cc1cccc(NC(=S)N2CCC(O)CC2)c1C`, the “activity change, negative = inhibition” value is -8.16%.

For the compound `O=C(NC1CCN(C(=S)Nc2ccc(Cl)cc2)CC1)C1CCCCC1`, the “activity change, negative = inhibition” value is -23.5%. With `COc1ccccc1C(=O)NC(=S)Nc1ccccc1N1CCCCC1`, the Potency was 3.98 µM (active).

Turning to `COc1cccc(OCc2nnc3n2N=C(c2ccccc2)C(CC(=O)O)S3)c1` (centres undefined), the “activity change, negative = inhibition” value was -7.78%. Same read-out and setting: the result for `CCCNC(=O)CCc1c(C)nc2c(c(C)nn2-c2ccccc2)c1C` reads 2.6%.

For `Cc1ccc(NC(=O)N2CCC(O)(c3cccnc3)CC2)cc1`, the “activity change, negative = inhibition” value is 15.3%.

In the case of `COc1ccc(CCNC(=S)NC(=O)/C=C/c2ccc(C)cc2)cc1OC`, the Potency was 3.16 µM (active). Consider `O=C(O)c1ccc(N/N=C/c2ccc3ncccc3c2)cc1`, for which the Potency was 0.398 µM (active).

`COc1ccccc1NC(=O)C1=C(C)NC(=O)NC1c1ccc(C)s1` (centres undefined): the “activity change, negative = inhibition” value is 11.4%. The same measure, in the same setting: the result for `O=C(CN(C(=O)c1csnn1)c1ccc(Br)cc1)NC1CCCC1` reads -23.7%; that for `CN(C)CCOC1c2ccccc2-c2ccccc21`, -25.2%; that for `COc1ccc(NC(=O)COC(=O)Cn2c(C)nc3ccccc32)cc1OC`, 16.5%.

Regarding `CCN(CC(=O)Nc1cccc(S(N)(=O)=O)c1)Cc1nc2ccccc2c(=O)[nH]1`, the Potency was 2.82 µM (active). As to `NS(=O)(=O)c1ccc2nc(NC(=O)CS(=O)(=O)c3ccc(F)cc3)sc2c1`, the “activity change, negative = inhibition” value is 12.4%. The same measure, in the same setting: the result for `CCOC(=O)c1c(-c2ccc(C)cc2)csc1/N=C(\C)C1=C(O)c2ccccc2C1=O` reads 1.71%. As to `CC(=O)Nc1ccc(NC(=O)CSc2nnnn2-c2ccccc2F)cc1`, the “activity change, negative = inhibition” value was 6.46%. `CCn1ccnc1CN1CCCC(C(=O)c2ccc3c4c(cccc24)CC3)C1` (centres undefined): the Potency was 1.26 µM (active). Consider `Cc1nn(C(C)C(=O)NCCC2=CCCCC2)c(=O)c2nn(-c3ccccc3)c(C)c12` (centres undefined), for which the “activity change, negative = inhibition” value is -18.5%.

`CC(NC(=S)Nc1ccccc1)C1COc2ccccc2O1` (centres undefined): the Potency was 6.31 µM (active).

With `COc1ccc(-c2cc(C(=O)NCCCN3CCOCC3)no2)cc1`, the “activity change, negative = inhibition” value was -20.5%. In the case of `CCN1C(=S)N[C@@H](c2cccc(C(F)(F)F)c2)C(C(=O)OC)=C1C`, the “activity change, negative = inhibition” value is -38.5%. Still for that read-out and setting: the result for `Cc1cccc(-c2nc(CS(=O)CC(=O)NC(C)CCc3ccccc3)c(C)o2)c1` (centres undefined) reads 43.4%; that for `CC1(c2ccc3ccccc3c2)NC(=O)N(CC(N)=O)C1=O` (centres undefined), -5.53%. For the compound `CC(C)NC(=S)NN=C1CCCCCCCCCCC1`, the Potency is 0.447 µM (active). Take `Cc1cnc(NC(=O)CSc2c(Cl)cccc2Cl)s1`: the “activity change, negative = inhibition” value is -37.1%. For `COc1cc(/C=N/O)cc(Br)c1OCc1cccc(Cl)c1`, the Potency was 10 µM (active).
